Common to all, as to conditions: concentration: 1 μM, replicates: in singlicate; n = 1
For assay [1], the system named is CLK2.
The test system of assay [2] is CLK3.
Assay [3] concerns CLK4.
The subject of assay [4] is CSF1R-autoinhibited.
Assay [5] deals with CSF1R.
The subject of assay [6] is CSK.
In assay [7] the test system is CSNK1A1L.
Assay [8] relates to CSNK1A1.
For assay [9], the system named is CSNK1D.
Assay [10] deals with CSNK1E.
For assay [11], the system named is CSNK1G1.
The subject of assay [12] is CSNK1G2.
The test system of assay [13] is CSNK1G3.
Assay [14] has as its system CSNK2A1.
Assay [15] has as its system CSNK2A2.
The test system of assay [16] is T1, CTK.
T1 construct: gene MATK

For assay [17], the system named is DAPK1.
The test system of assay [18] is DAPK2.
Assay [19] deals with DAPK3.
In assay [20] the test system is T2, DCAMKL1.
T2 construct: gene DCLK1
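Also: KINOMEscan kinase panel screen.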

For the molecule `CSc1ccc(NC2=C(c3ccc(Cl)cc3)C(=O)NC2=O)cc1` [SB-317658], the “%Inh” value in assay [1] is given as 26%; in assay [2] it was 0%; in [3] it was 19%; in assay [4], 0%; in assay [5] it was 30%; in assay [6], 21%. Also, the “%Inh” value came to 0% in [7]; 20% in assay [8]; 1% in [9]; 6% in assay [10]; 0% in [11]; 15% in assay [12]. The “%Inh” value in assay [13] is listed as 0%; in assay [14], 0%; in [15] it was 25%; in [16], 19%; in assay [17] it was 0%; in [18] it was 0%. Besides, the “%Inh” value in [19] and in [20] was 0% each time.

As to `CC(C)(C)c1ccc(C(=O)Nc2cn3cc(-n4ccnc4)ccc3n2)cc1`, the “%Inh” value was determined as 79% in assay [1]; 16% in [2]; 84% in assay [3]; 0% in assay [4]; 46% in [5]; 0% in assay [6]. The “%Inh” value in assay [7] was determined as 34%; in assay [8] it was 60%; in [9] it was 84%; in assay [10], 70%; in [11], 0%; in assay [12], 12%. The “%Inh” value in assay [13] worked out at 0%; in [14] it was 0%; in assay [15], 7%; in assay [16], 24%; in [17] it was 0%; in assay [18] it was 16%. Further, the “%Inh” value in assay [19] came out at 2%; in [20] it was 29%.

`COc1cc(Nc2nccc(N3CCC(NS(=O)(=O)c4ccc(NC(C)=O)cc4)CC3)n2)cc(OC)c1OC` [GSK1379825]: the “%Inh” value in assay [1] came to 0%; in assay [2], 23%; in assay [3], 39%; in assay [4], 7%; in assay [5], 19%; in assay [6], 0%. Moreover, the “%Inh” value in [7] stood at 3%; in assay [8] it was 8%; in [9], 0%; in assay [10], 21%; in assay [11], 0%; in assay [12], 0%. Further, the “%Inh” value is on record as 0% in [13]; 8% in [14]; 2% in assay [15]; 0% in assay [16]; 0% in assay [17]; 0% in assay [18]. Also, the “%Inh” value turned out to be 8% in assay [19] and 0% in assay [20].

For the molecule `CC(C)NCC(Cc1ccccc1)NC(=O)c1cc(Br)c(-c2ccnc3[nH]ccc23)s1.Cl.Cl` (stereo not drawn) [GSK1383281], the “%Inh” value in assay [1] was 44%; in assay [2], 22%; in assay [3] it was 25%; in assay [4], 0%; in assay [5], 46%; in assay [6] it was 6%. Further, the “%Inh” value in [7] was determined as 5%; in assay [8] it was 0%; in assay [9], 26%; in [10], 33%; in assay [11] it was 13%; in assay [12], 14%. The “%Inh” value in assay [13] was 29%; in [14], 59%; in assay [15], 46%; in assay [16] it was 0%; in assay [17], 18%; in assay [18], 0%. In addition, the “%Inh” value in assay [19] is listed as 37%; in assay [20] it was 34%.

Regarding `Cl.N#CCc1ccc(Nc2nccc(Nc3ccc(Oc4ccccc4)cc3)n2)cc1` [GW639905], the “%Inh” value in assay [1] came to 9%; in assay [2], 0%; in assay [3], 3%; in assay [4] it was 7%; in [5], 35%; in assay [6], 31%. Further, the “%Inh” value in [7] was 0%; in assay [8], 0%; in assay [9], 0%; in assay [10], 8%; in [11], 1%; in [12], 0%. Moreover, the “%Inh” value is given as 8% in [13]; 0% in assay [14]; 9% in assay [15]; 28% in assay [16]; 0% in assay [17]; 60% in assay [18]. Further, the “%Inh” value in assay [19] came to 40%; in assay [20] it was 12%.

With `Cc1nn2c(=O)cc(N3CCO[C@H](C)C3)nc2n1Cc1cccc(Cl)c1Cl` [GSK2373693], the “%Inh” value in [1] was 31%; in assay [2], 4%; in assay [3] it was 59%; in [4], 0%; in assay [5] it was 6%; in assay [6] it was 56%. Besides, the “%Inh” value in assay [7] is listed as 0%; in [8], 16%; in assay [9], 69%; in assay [10], 25%; in [11] it was 10%; in [12], 0%. Besides, the “%Inh” value was found to be 26% in assay [13]; 50% in [14]; 63% in [15]; 0% in assay [16]; 37% in assay [17]; 54% in [18]. For the same molecule, the “%Inh” value in [19] came out at 94.7%; in [20], 0%.

`COC(=O)Nc1nc2cc(Oc3ccc(NC(=O)Nc4cccc(SC)c4)cc3)ccc2[nH]1.Cl` [GW697999]: the “%Inh” value came to 32% in [1]; 23% in assay [2]; 24% in assay [3]; 53% in assay [4]; 99.6% in assay [5]; 0% in assay [6]. Further, the “%Inh” value in assay [7] came out at 6%; in [8] it was 0%; in assay [9], 17%; in assay [10], 22%; in assay [11], 6%; in assay [12], 0%. Besides, the “%Inh” value in [13] came out at 1%; in [14], 0%; in [15] it was 0%; in assay [16], 0%; in assay [17] it was 0%; in [18] it was 43%. Moreover, the “%Inh” value in assay [19] was found to be 1%; in assay [20], 21%.

`CN(c1ccc(NC(=O)Nc2cccc(Cl)c2)cc1)c1ccnc(N)n1.Cl` [GW830707]: the “%Inh” value in assay [1] is on record as 0%; in assay [2], 0%; in [3] it was 0%; in assay [4], 0%; in [5], 99.5%; in assay [6] it was 7%. The “%Inh” value in [7] is 0%; in [8], 0%; in assay [9], 18%; in assay [10] it was 0%; in assay [11] it was 12%; in assay [12] it was 0%. The “%Inh” value is 0% in assay [13]; 0% in [14]; 0% in assay [15]; 13% in [16]; 0% in assay [17]; 0% in [18]. In addition, the “%Inh” value in assay [19] and in [20] was 0% each time.

With `Cl.Cl.NC(CNC(=O)c1cc(Br)c(-c2ccnc3[nH]ccc23)s1)c1ccccc1` (stereo not drawn) [GSK1322949], the “%Inh” value is 88% in assay [1]; 73% in [2]; 91.5% in assay [3]; 7% in assay [4]; 29% in assay [5]; 0% in assay [6]. In addition, the “%Inh” value in [7] is given as 47%; in assay [8] it was 87%; in assay [9], 89%; in assay [10], 90.8%; in assay [11] it was 30%; in [12], 59%. In addition, the “%Inh” value came out at 60% in assay [13]; 90% in assay [14]; 84% in assay [15]; 0% in [16]; 41% in [17]; 31% in [18]. Further, the entries for the “%Inh” value in [19] and in [20] were 54% and 37%, respectively.

The record behind these values is publication PMC5540273 (PLoS ONE, 2017).
